# Source: PubChem BioAssay (NCI)
# This is part of a sample that, as a whole, favours compounds with a hit. Of some 83,000 tested, about 20% had one in any assay.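 The endpoint reported here, percent growth, reads 100 for growth as untreated, 0 for no net growth and -100 for all cells dead.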 A number with no mark means an inactive call. Active and inactive are the calls of the source. The calls were made as follows: active = growth percent below 10; inactive = the rest.
# What was measured:
# Experiment in all cases: NCI-60 one-dose screen, 48 h (100 = growth as untreated, 0 = no growth, -100 = all killed)
# Conditions in all cases: 10 µM unless noted
# T-47D breast = tested on: T-47D breast
# BT-549 breast = tested on: BT-549 breast
# MDA-MB-435 melanoma = tested on: MDA-MB-435 melanoma
# SW-620 colon = tested on: SW-620 colon
# MCF7 breast = tested on: MCF7 breast
# HCT-116 colon = tested on: HCT-116 colon
# HCC-2998 colon = tested on: HCC-2998 colon
# KM12 colon = tested on: KM12 colon
SMILES,growth (T-47D breast),growth (BT-549 breast),growth (MDA-MB-435 melanoma),growth (SW-620 colon),growth (MCF7 breast),growth (HCT-116 colon),growth (HCC-2998 colon),growth (KM12 colon)
COc1ccc(C(=O)/C=C/c2c(C(F)(F)F)nc3ccccn23)cc1OC,-10.7% (active),4.31% (active),10.4%,-4.44% (active),8.07% (active),-34.1% (active),-9.15% (active),3.34% (active)
Cn1ccc(=O)c(C(=O)Nc2nsc3ccc([N+](=O)[O-])cc23)c1,74.6%,69.8%,75.6%,56.5%,34.7%,56.2%,87%,65.3%
N#CSCC1CC(O)(c2ccccc2)CC(c2ccc(F)cc2)O1 (centres undefined),12.5%,-9.66% (active),0.665% (active),-58.8% (active),-17% (active),-60.4% (active),72%,-49.3% (active)
COc1ccc(OC)c(-c2nc(SCC(=O)c3ccc(C#N)cc3)[nH]c(=O)c2C#N)c1,117%,99.4%,100%,98.6%,100%,95%,95.9%,91.8%
Cc1csc(Nc2nc(-c3ccccn3)nc(C(Cl)(Cl)Cl)n2)n1,78.8%,110%,82.3%,86.3%,84.2%,75%,107%,82.8%
COC1=CC(c2ccc[nH]2)=N/C1=C\c1[nH]c(C)c(CC(=O)NCc2ccccc2)c1C,15.1%,40.2%,15.9%,20.6%,11%,2.09% (active),13.9%,-46.1% (active)
COc1ccc(-c2ccc(=O)oc2-c2cc(OC)c(OC)c(OC)c2)cc1O,67.8%,5.78% (active),-37.5% (active),9.8% (active),1.84% (active),-67.4% (active),-2.78% (active),1.71% (active)
C=C1C(=O)O[C@H]2[C@H]1CC/C(COC(=O)c1cc3ccccc3s1)=C\CC[C@@]1(C)O[C@@H]21,-50.2% (active),-59% (active),-71% (active),-67.4% (active),-41.9% (active),-83.8% (active),-76.6% (active),-59.7% (active)
CC(C)(Sc1cc(C(C)(C)C)c(O)c(C(C)(C)C)c1)Sc1cc(C(C)(C)C)c(OC(=O)CCCC(=O)O)c(C(C)(C)C)c1,36.6%,64.9%,60.4%,43.7%,36.2%,26.5%,50.4%,36.7%
COc1cc2nc3cc([N+](=O)[O-])ccc3c(NCCNCC(C)O)c2cc1OC (centres undefined),-7.36% (active),-40.5% (active),-87.6% (active),-4.13% (active),-13.3% (active),-18.8% (active),-47.8% (active),-11.9% (active)
COc1ccc(Nc2nnc(-c3ccc(OC)c(OC)c3)o2)cc1,79.1%,61.8%,109%,97.7%,90.9%,77.8%,120%,85.1%
Cn1c(=O)cc2c3c(c(NCCCO)ccc31)C(=O)c1ccccc1-2,51.8%,73.6%,44%,32.6%,27.6%,16.5%,49.1%,42.7%
Nc1nc2ccc(-c3nc4ccc5[nH]ncc5c4c4c3CCCC4)cc2s1,110%,106%,111%,106%,97.7%,91.8%,107%,101%
COc1ccc(-c2nn(-c3cccc(Cl)c3)cc2-c2cc(-c3ccc(Br)cc3)nc(N)n2)cc1,66.2%,114%,99.6%,100%,57.4%,91.5%,104%,93.4%
Cn1ccnc1C(=O)/C=C/c1ccc(C(=O)Nc2ccc(Cl)cc2)cc1,9.37% (active),-7.95% (active),23.8%,-46.8% (active),12.6%,-49% (active),-10.1% (active),-49.8% (active)
COC(=O)c1c(C)nc(C)c2c1C(=O)C(Br)=C(NCc1ccccc1)C2=O,13.7%,50.9%,-76.5% (active),16.7%,-30.2% (active),1.86% (active),21.8%,37.1%

SMILES,growth (T-47D breast),growth (BT-549 breast),growth (MDA-MB-435 melanoma),growth (SW-620 colon),growth (MCF7 breast),growth (HCT-116 colon),growth (HCC-2998 colon),growth (KM12 colon)
CCNCCNc1cc(C2CCCCC2)c(C#N)c2nc3ccccc3n12,-19.4% (active),-19.7% (active),-38.6% (active),7.58% (active),14.7%,-4.22% (active),13.6%,38.8%
Cc1cc(=O)oc2cc(OCc3nn4c(Nc5nc6ccccc6s5)c(-c5ccccc5)nc4s3)ccc12,88.1%,92.6%,88.8%,85.3%,84.1%,85.4%,98.5%,89.6%
Cc1ccc(-c2nc(N3CCCNCC3)c3oc(-c4ccccc4)nc3n2)cc1,-67.5% (active),81.2%,-87.9% (active),-73.3% (active),-74.7% (active),-79.2% (active),-92.1% (active),-81.5% (active)
CC(C)c1ccc(-n2c(=S)[nH]c3sc4cc(O)ccc4c3c2=O)cc1,105%,91.4%,100%,96.9%,90.1%,98.4%,103%,105%
COc1cc(/C=C2/C=C(c3ccccc3)N(CCc3ccc(S(N)(=O)=O)cc3)C2=O)cc(OC)c1OC,83.5%,94.4%,106%,102%,87.8%,84.7%,105%,105%
O=C1c2c(c3c4ccccc4[nH]c3c3ccc4ccccc4c23)C(=O)N1CCN1CCNCC1,55.8%,93.5%,80.9%,-54.9% (active),23%,-81.3% (active),73.7%,36.3%
CN(C)CCNC(=O)c1ccc(-c2nc3ccc4[nH]ncc4c3c3c2C2CCC3C2)cc1 (centres undefined),43.6%,2.26% (active),42%,17.8%,9.64% (active),9.52% (active),38.5%,2.75% (active)
Nc1c(C(=O)Nc2ccccc2C(F)(F)F)sc2nc3c(cc12)CCC3,67.4%,115%,92.8%,96%,95.8%,107%,94.6%,113%
CN1CCN(C(=O)c2ccc(NC(=O)c3cc4c(nn3)NCCN4Cc3cc(Cl)ccc3Cl)cc2)CC1,97.3%,60.1%,61.4%,50.6%,46%,32%,99.8%,21.7%
COC1/C=C/OC2(C)Oc3c(C)c(O)c4c(O)c(c(/C=N/Nc5ccc([N+](=O)[O-])cc5[N+](=O)[O-])c(O)c4c3C2=O)NC(=O)C(C)=C/C=C/C(C)C(O)C(C)C(O)C(C)C(OC(C)=O)C1C (centres undefined),-31.2% (active),13.7%,3.5% (active),-41.2% (active),36.6%,-46.7% (active),-14.1% (active),9.93% (active)
C=C(C)[C@@H]1CC[C@]2(C(=O)O)CC[C@]3(C)[C@H](CC[C@@H]4[C@@]5(C)CCC(NC(=O)c6cccc(OC(C)=O)c6OC(C)=O)C(C)(C)[C@@H]5CC[C@]43C)[C@@H]12 (some centres undefined),20.9%,16.5%,-56.4% (active),2.79% (active),4.17% (active),-38.6% (active),12%,12.1%
COC(=O)C1Cc2ccccc2CN1C(=O)c1ccc2c(c1)Cc1ccccc1-2 (centres undefined),15.8% [50 µM],28.3% [50 µM],24.9% [50 µM],51.2% [50 µM],16.7% [50 µM],30.2% [50 µM],67.7% [50 µM],34.2% [50 µM]
COc1ccc(OC)c(Nc2nnc(-c3ccc(O)c(OC)c3)o2)c1,43.9%,79.4%,85%,78.6%,77.7%,63.8%,90.6%,20.4%
N#CC1=C(c2ccccc2)Nc2c(c(-c3ccc(Cl)cc3)nn2-c2ccccc2)C12C(=O)Nc1ccc(Cl)cc12 (centres undefined),55.8%,76.2%,45.3%,85.9%,54.9%,65.5%,90.6%,83%
COc1cc(-c2nccc3[nH]c(-c4ccc5cc[nH]c5c4)nc23)cc(OC)c1OC,30.5%,18.4%,5.17% (active),-15.6% (active),2.12% (active),4.37% (active),,3.62% (active)
O=C(O)c1cn(C2CC2)c2cc(N3CCN(Cc4ccc5ccccc5c4O)CC3)c(F)cc2c1=O,30.9%,-59.1% (active),33.6%,36.1%,17%,14.5%,,42.4%
